# Assay outcomes: PubChem, several laboratories
# Mtb bLac sens – beta-lactam sensitization of Mtb H37Rv. M. tuberculosis H37Rv growth with meropenem, percent inhibition. inhibition, % at 25 µM. hit rate 0.27% among 330,000; call rule not given here;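 note: growth measured after seven days incubation then overnight dye step; 0% = bacteria only wells and 100% = bacteria with antibiotic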
# Mtb FBA inh – inhibits M. tuberculosis FBA enzyme; purified M. tuberculosis FBA, fluorescence read-out; hit rate 2.3% among 360,000; inhibition, % at 1 µM; in the data active = inhibition above about 27%;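 note: 0% = vehicle and 100% = reference inhibitor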
# Target sequence (P9WQA3 whole entry, looked up): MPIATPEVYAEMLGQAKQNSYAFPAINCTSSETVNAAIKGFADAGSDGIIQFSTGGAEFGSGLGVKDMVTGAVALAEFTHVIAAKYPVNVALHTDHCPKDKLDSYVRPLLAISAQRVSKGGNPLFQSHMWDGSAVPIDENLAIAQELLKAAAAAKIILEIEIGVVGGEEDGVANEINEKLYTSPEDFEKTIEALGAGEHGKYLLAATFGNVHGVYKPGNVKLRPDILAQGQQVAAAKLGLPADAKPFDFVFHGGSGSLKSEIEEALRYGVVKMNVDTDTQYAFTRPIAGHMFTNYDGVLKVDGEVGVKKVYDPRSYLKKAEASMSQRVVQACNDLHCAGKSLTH
# CCHFV vOTU inh – blocks the CCHF virus ovarian tumor domain protease; CCHFV vOTU protease, Pep-AMC fluorescence; inhibition, % at 11.5 µM; hit rate 0.55% among 370,000; AID 651958; note: 0% = vehicle wells with enzyme and 100% = no enzyme wells
# RecA splice inh – blocks M. tuberculosis RecA intein splicing; P9WHJ3; inhibition, % (no concentration beside the values); cell-free RecA intein splicing, fluorescence; hit rate 0.75% among 290,000; in the data active = inhibition above about 30%;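 note: 0% = vehicle wells and 100% = reference inhibitor control wells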
# GDH-TPI inh – GDH-TPI coupled enzyme inhibition counter-screen; GDH-TPI coupled enzyme counterscreen, NADH absorbance; hit rate 1.2% among 360,000; AID 588335; inhibition, % at 4.8 µM;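 note: 0% = DMSO wells and 100% = wells lacking the enzyme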
# An asterisk follows results filed as active; . = no result given; + = active, no number. Only some compounds are listed: those with a hit (about 4.2% of all), similar ones and a draw of the others. Cut-off read from the data, not from the text of the source, unless noted: active = inhibition above about 30%; inactive = the rest.
SMILES,Mtb bLac sens,Mtb FBA inh,CCHFV vOTU inh,RecA splice inh,GDH-TPI inh
COc1ccc(-c2cc(=O)c3c(O)c(OC)c(OC)c(OC)c3o2)cc1,.,-0.6,-10.5,.,11.5
COCCCNC(=S)N/N=C/c1ccc(O)cc1O,-10.2,2.1,-7.2,-6.8,33.2*
Cc1[nH]nc2c1[C@@H](c1ccccc1[N+](=O)[O-])C(C#N)=C(N)O2,10.2,8.8,-4.7,-0.3,8.6
c1nc2sc3c(c2c2nnnn12)CCCC3,-6.0,22.0,8.1,-0.8,14.2
CCOC(=O)[C@]12CCCCC/C=C\1N(CCc1ccc(Cl)cc1)C(=O)[C@H]2CC(=O)NCc1ccccc1,.,.,19.0,.,.
CCOc1ccc(C2C(C#N)=C(N)Oc3cc(O)ccc32)cc1OCC (configuration not stated),1.2,5.5,-9.1,-8.4,1.7
c1ccc2c(-c3c[nH]c4ccccc34)c3ccccc3nc2c1,50.9,0.7,7.4,-1.0,3.1
COc1ccc([C@H]2CC(=O)C=C(c3cc4ccccc4s3)C2)cc1OC,6.6,0.4,-1.7,.,32.6*
CCOc1ccc(C(=O)NCC(=O)OCC(=O)N2C(C)CCCC2C)cc1 (configuration not stated),-4.6,2.3,2.5,-0.1,6.2
CC(C)(C)c1ccc(C#C[C@@H]2C=C[C@@H](O)[C@@H](COC(=O)Nc3ccccc3)O2)cc1,.,.,11.8,.,.
Nc1c(C(=O)NCc2ccco2)nnn1Cc1ccccc1,0.2,-0.9,3.6,2.4,10.3
O=C(N/N=C/C(Br)=C/c1ccccc1)c1ccncc1,99.1,-1.4,3.3,11.3,36.0*
CC(=O)N(C)Cc1ccc(C(=O)CCl)cc1,9.1,2.1,-9.4,37.0*,-0.3
O=C(CCNS(=O)(=O)c1ccccc1F)N1CCN(C(c2ccccc2)c2ccccc2)CC1,9.1,0.1,3.6,13.0,-0.7
Cc1c(Cc2ccccc2)c(=O)oc2cc(OCC(=O)N3CCC(C(=O)O)CC3)ccc12,-5.4,148.2*,-82.0,.,32.4*
CSc1ccc(/C=C/C(=O)N2CCN(c3ccccn3)CC2)cc1,45.9,5.0,2.0,4.5,32.3*
Cc1ccc(OCC(=O)N/N=C/C=C/c2ccco2)c(Br)c1,.,1.9,6.4,7.2,34.0*
COc1ccc(-n2c(SCC(=O)NCC3CCCO3)nnc2-c2ccncc2)cc1 (configuration not stated),.,.,0.9,.,.
C[C@H](O)[C@@H]1CN2CCc3c([nH]c4c(-c5ccc6c(c5)OCO6)cccc34)[C@@H]2C[C@@H]1N(C)C(=O)NC1CCCCC1,.,.,-1.4,.,.
Oc1ccc(C=Nc2ccc3ncccc3c2)c(O)c1,93.3,.,.,52.7*,.
COc1cc(/C=N/NC(=O)c2ccc3nc[nH]c3c2)ccc1O,4.8,-0.5,10.3,-8.3,59.5*
CCOC(=O)N1CCN(c2cc(N)c([N+](=O)[O-])cc2F)CC1,-1.9,-9.7,34.7*,-0.7,10.6
CC[n+]1c(/C=C/N(C)c2ccccc2)oc2ccc(Cl)cc21,-5.6,-4.9,18.7,-1.5,45.7*
NNc1nc(-c2ccccc2)cc(-c2ccccc2)n1,1.0,2.5,7.5,4.2,13.6
Cc1ccc2nc(-c3ccc(-c4ccccn4)s3)cn2c1,2.8,+,-66.2,0.7,20.5
SMILES,Mtb bLac sens,Mtb FBA inh,CCHFV vOTU inh,RecA splice inh,GDH-TPI inh
COc1ccc(C2/C(=C(/O)c3ccc(C)cc3)C(=O)C(=O)N2c2ccccn2)cc1OC (configuration not stated),-9.8,0.2,10.0,-1.3,31.6*
COc1ccc(-c2cc(=NC(CC(C)C)C(=O)O)c3cc(C)ccc3o2)cc1 (configuration not stated),47.8,+,-208.0,1.2,22.9
CCN(C)C(=O)CNc1nnnn1-c1ccccc1,.,.,-7.4,.,.
Cc1cccc(C)c1NC(=S)N/N=C/c1ccc(C(=O)O)cc1,-4.2,4.9,19.5,-3.4,45.0*
C=CCNC(=O)CN(Cc1ccccc1)S(=O)(=O)c1ccccc1,2.9,1.3,15.3,-2.3,4.5
COc1cc(-c2nc3ccc(N4CCN(C)CC4)cc3[nH]2)cc(OC)c1OC,6.1,+,-321.1,-7.7,11.0
O=C(N[C@H]1C[C@@H]2O[C@@H](CO)CC[C@@H]2O[C@@H]1CCc1ccc(-c2cccnc2)cc1)c1cccc(F)c1,.,.,2.8,.,.
COc1cc(/C=N/NC(=O)c2cc(C3CC3)[nH]n2)ccc1O,0.7,-2.9,19.7,-3.4,44.2*
Cc1ccc(/C=C(\C#N)c2nc3ccccc3[nH]2)s1,3.1,1.4,-1.3,0.4,36.7*
C#CCNC(=O)C[C@@H]1C(=O)N(CCc2ccc(Cl)cc2)/C2=C/CCCCC[C@@]21C(=O)OCC,.,.,6.1,.,.
CCCCCCCCCn1c2c(c(=N)c3c1CCC3)CCCC2,.,-3.5,.,.,1.9
